The text below walks through data of PubChem BioAssay (NCI).

This is part of a sample that, as a whole, favours compounds with a hit. Of some 83,000 tested, about 20% had one in any assay.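 Each cell line was grown in a 96-well plate and treated with one concentration of compound for 48 hours. Values below 10 were considered active.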 Values without a mark were called inactive. Active and inactive are the calls of the source.

Test in all cases: NCI-60 one-dose screen, 48 h (100 = growth as untreated, 0 = no growth, -100 = all killed)
Holding throughout (conditions): 10 µM unless noted

For assay [1], the system named is HCT-15 colon.
For assay [2], the system named is HT29 colon.
In assay [3] the test system is SNB-75 CNS.
For assay [4], the system named is SNB-19 CNS.
Assay [5] deals with U251 CNS.
Assay [6] has as its system PC-3 prostate.
The subject of assay [7] is SK-MEL-5 melanoma.
Assay [8] has as its system UACC-62 melanoma.
Assay [9] concerns LOX IMVI melanoma.
The test system of assay [10] is SK-MEL-28 melanoma.
Assay [11] concerns SK-MEL-2 melanoma.
Assay [12] relates to EKVX NSCLC.
Assay [13] has as its system SN12C renal.
The subject of assay [14] is UO-31 renal.
The test system of assay [15] is TK-10 renal.
The test system of assay [16] is ACHN renal.
Assay [17] concerns CAKI-1 renal.
In assay [18] the test system is A498 renal.
Assay [19] deals with CCRF-CEM leukemia.
Assay [20] concerns MOLT-4 leukemia.

For `O=C(Nc1ccccc1CNc1nc(Nc2ccc(OCCN3CCCC3)cc2)ncc1Cl)NC1CCCCC1`, the growth in assay [1] is 60.7%; in [2] it was 9.11% (active); in assay [3] it was 96.5%; in [4], 91.6%; in assay [5], 70.4%; in assay [6], 84%. For the same molecule, the growth was 64.6% in assay [7]; 97.3% in assay [8]; 84.7% in [9]; 79.8% in assay [10]; 115% in assay [11]; 95% in [12]. In addition, the growth was 88.1% in assay [13]; 56.3% in [14]; 116% in assay [15]; 78.2% in assay [16]; 94.3% in assay [17]; 75.3% in [18]. In addition, the growth in assay [19] was 12%; in assay [20] it was 72.3%.

In the case of `COc1ccc(C(=O)/C=C/Nc2cc(-c3ccccc3)nn2-c2ccccc2)cc1`, the growth in [1] is 88.1%; in [2] it was 99.4%; in assay [3], 94%; in assay [4] it was 92%; in [5] it was 93.2%; in [6], 86.8%. Further, the growth was 93% in [7]; 72.2% in [8]; 99.5% in assay [10]; 101% in assay [11]; 89.4% in [12]; 94.5% in [13]. Also, the growth was 79.3% in assay [14]; 84.2% in assay [15]; 99% in [16]; 94.3% in assay [17]; 78% in [18]; 84.2% in assay [19]. In addition, the growth in [20] is 85.4%.

With `Nc1cc(-c2ccc(Cl)cc2)nn1-c1nc(-c2ccc(Br)cc2)cs1`, the growth in assay [1] is 98.3%; in [2], 92%; in assay [3] it was 89.4%; in assay [4], 91.4%; in [5] it was 95.2%; in [6], 91.5%. The growth was 100% in assay [7]; 91.1% in assay [8]; 102% in assay [9]; 95.3% in assay [10]; 96.9% in assay [11]; 93.6% in assay [12]. Further, the growth in assay [13] was 97.7%; in [14] it was 93.4%; in assay [15], 96.4%; in assay [16], 101%; in assay [17], 97.8%; in assay [18] it was 91.7%. In addition, the growth is 104% in assay [19] and 103% in [20].

Consider `C=CCOC(=O)C1=C(C)N(CC)C(=O)N(CC)C1c1c(Cl)n(C)c2ccccc12` (stereo not drawn), for which the growth in assay [1] is 78.4%; in assay [2], 82.3%; in assay [3], 81.6%; in assay [4] it was 75.6%; in [5], 88.3%; in [6] it was 50.4%. Moreover, the growth is 96.5% in assay [7]; 59.4% in assay [8]; 52.8% in assay [9]; 99.2% in [10]; 95.6% in assay [11]; 75.5% in assay [12]. The growth in assay [13] is 89%; in [14], 64.6%; in assay [15] it was 94.1%; in [16] it was 56.9%; in assay [17], 32.8%; in assay [18], 82.5%. In addition, the growth in assay [19] was -9.42% (active); in assay [20] it was 89.3%.

With `N=C(N)c1ccc(-c2ccc(-c3ccccc3)s2)nc1`, the growth was 44.9% in assay [1]; 26.7% in assay [2]; 88.4% in [3]; 87.5% in [4]; 41.1% in assay [5]; 80.5% in [6]. The growth in assay [7] was 87.5%; in assay [8], 91.6%; in assay [9], 51.3%; in [10], 109%; in [11], 104%; in [12], 88.8%. Besides, the growth is 82.4% in assay [13]; 79.9% in assay [14]; 106% in assay [15]; 91.5% in assay [16]; 73.6% in [17]; 88.3% in [18]. In addition, the growth in assay [19] is 68.9%; in assay [20], 57.3%.

For `O=C1C2C(c3cccs3)C=C(c3ccc(Cl)cc3)N2C(=S)N1c1ccccc1` (stereo not drawn), the growth in [1] is 112%; in [2], 114%; in assay [3] it was 97.9%; in assay [4], 94.4%; in assay [5], 97.9%; in [6], 85.7%. Further, the growth in [7] is 97.8%; in assay [8] it was 88.8%; in [10], 105%; in assay [11] it was 102%; in [12], 109%; in [13], 95.8%. Further, the growth in [14] is 71.4%; in assay [15], 116%; in assay [16], 95.5%; in assay [17], 91.3%; in assay [18], 88.6%; in assay [19], 98.3%. Further, the growth in assay [20] is 95.4%.

Consider `Nc1nc(Nc2ccc([N+](=O)[O-])cc2O)nc(C(Cl)(Cl)Cl)n1`, for which the growth is 53.3% in assay [1]; 106% in assay [2]; 62.6% in [3]; 80.2% in [4]; 73.3% in assay [5]; 91.6% in assay [6]. The growth is 72.7% in [7]; 41.1% in assay [8]; 44.8% in assay [9]; 60% in assay [10]; 79% in assay [11]; 106% in [12]. Further, the growth in assay [13] is 80.6%; in assay [14], 71.7%; in [15], 92.4%; in [16], 79.7%; in [17], 46.3%; in assay [18], 36.5%. Besides, the growth in assay [19] is 19.3%; in assay [20] it was 25.8%.
